Test results taken from PubChem BioAssay (NCI).
Several values for one entry are separate records, joined by “and”; a condition that tells them apart may be missing. Equal entries are not always repeated. Compounds without any hit were thinned out: in the full panel of roughly 83,000, 20% have a hit.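 Results are percent growth after 48 hours of single-concentration exposure. 100 means growth as in untreated cells, lower positive values show inhibition; negative values down to -100 show cell death.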 Values without a mark were called inactive. Activity calls are given as the source filed them. The calls were made as follows: active = growth percent below 10; inactive = the rest.

Test system: MDA-MB-468 breast
Assay: NCI-60 one-dose screen, 48 h (100 = growth as untreated, 0 = no growth, -100 = all killed)
Conditions: 10 µM unless noted

## O=C1NN(C(=O)c2ccc(Cl)cc2)C(c2ccccc2)=N/C1=C\c1cn(-c2ccccc2)nc1-c1ccccc1
  growth: 81.9%

## C=C1C(=O)O[C@H]2[C@H]1CC/C(CNC(=O)c1c[nH]c3ccc(F)cc13)=C\CC[C@@]1(C)O[C@@H]21
  growth: -55.8% (active)

## CCOC(=O)C1=C(C)Nc2nnc(Nc3ccccc3)n2C1c1ccccc1 (configuration not stated)
  growth: 68.4%

## CCCNC(=O)Oc1ccc(/C(=C(/CC)Cc2ccccc2)c2ccc(OCCN(CC)CC)cc2)cc1
  growth: 68.6%

## COc1ccc2c(c1)C(C)Cc1c(ncnc1-n1cnc3cc(C)ccc31)N2C (configuration not stated)
  growth: 7.23% (active)

## Cc1cccc(Cc2cnc(NC(=O)/C=C/c3ccco3)s2)c1
  growth: 31.2%

## NC(=O)C1(Nc2ccc(Br)cc2)CCCC1
  growth: 101%

## COC(=O)[C@]12CC[C@@H](C(=O)/C=C/c3cccnc3)[C@@H]1[C@H]1CC[C@@H]3[C@@]4(C)C/C(=C/c5cccnc5)C(=O)C(C)(C)[C@@H]4CC[C@@]3(C)[C@]1(C)CC2
  growth: -76.1% (active)

## Clc1ccc(/C=N\N2CCCCCC2)cc1
  growth: 106% and 122%

## C#Cc1nc(C(=O)NCCC(=O)Nc2ccc(NC(=O)c3ccc(/C=C/C(=O)c4nccn4C)cc3)cc2)cs1
  growth: 20.6%

## COc1ccc(/C=C(/C(=O)N2CCCCC2)c2cc(OC)c(OC)c(OC)c2)cc1
  growth: 13.3%

## O=C1Nc2ccccc2/C1=N/N=C/c1c[nH]c2ccccc12
  growth: 84.8%

## O=C1C(Cl)=C(Nc2ccc(S(=O)(=O)c3ccc(NC4=C(Cl)C(=O)c5ccccc5C4=O)cc3)cc2)C(=O)c2ccccc21
  growth: -60.1% (active)

## O=C(CN1CCN(c2cc3c(cc2F)c(=O)c(C(=O)O)cn3C2CC2)CC1)Nc1ccc(C(=O)/C=C/c2ccc(Cl)cc2)cc1
  growth: 95.1%

## COc1ccc(-n2c(=O)c3ccccc3n(Cc3ccc(C(=O)NO)cc3)c2=O)cc1
  growth: 3.21% (active)

## C/C(=N\NC(N)=S)c1nc2ccc(Cl)cc2[nH]1
  growth: 44.2%

## COc1cc(C2CC(c3ccc4c(c3)OCO4)=NN2C(C)=O)cc(OC)c1OC (configuration not stated)
  growth: -26.8% (active)

## COc1cc(OC)c2c(=O)c3c(CC=C(C)C)cc(OC)c(O)c3oc2c1
  growth: 110%

## CC(=O)N1N=C(c2ccc(Cl)cc2)CC1c1c(C)nn(-c2ccccc2)c1N(C)Cc1ccccc1 (configuration not stated)
  growth: 58.9%

## N#Cc1c(-c2ccc(F)cc2)nc(N/N=C/c2c[nH]c3ccccc23)nc1N1CCOCC1
  growth: 25.2%

## CCO/C=N/C1=C(C#N)C(c2ccc(F)cc2)c2sc3c(F)cccc3c2O1 (configuration not stated)
  growth: 27.2%

## COc1cccc(C2C3=C(COC3=O)N(CCO)c3cc4c(cc32)OCO4)c1 (configuration not stated)
  growth: -36.3% (active)

## CCCCn1c(=O)c(-c2cc(-c3ccc(Cl)cc3)nc(-c3ccc(Cl)cc3)c2)cc2cc(Cl)ccc21
  growth: 108%

## Cc1ccc(C2=NN(c3ccc(S(C)(=O)=O)cc3)C(=O)CC2)cc1
  growth: 23.9%

## NC/C(=C/F)COc1ccc2nc(NCc3cccnc3)oc2c1
  growth: 107%

## N#Cc1ccc(NC(=O)Nc2ccc(Oc3ccc(NC(=O)Nc4ccc(C#N)cc4)cc3)cc2)cc1
  growth: 26%

## Cn1cc(-c2ccc(F)c(C(F)(F)F)c2)nc1C1CCN(c2ncnc3[nH]ncc23)CC1
  growth: 64.6%

## O=C1Nc2ccccc2/C1=C\c1nc(-c2ccccc2F)n2ccccc12
  growth: 8.76% (active)

## NCCn1cc(-c2nc(-c3c[nH]c4ncccc34)cs2)c2ccccc21
  growth: 40.5%

## O=C(CCc1nnco1)c1nc2ccc([N+](=O)[O-])cc2[nH]1
  growth: 113%

## COc1ccc(-c2cc(-c3cccnc3)nc3sc4c(=O)n(-c5ccc(C)cc5)cnc4c23)cc1OC
  growth: 93.7%

## Oc1ccc(Cl)cc1/C=N\NC(=S)N/N=C/c1cc(Cl)ccc1O
  growth: 1.29% (active)

## NC(=O)c1cc(I)ccc1NC(=O)/C=C/c1ccccc1
  growth: 51.9%

## Cc1ccc(C(=O)NN2C(=O)CSC2c2cccc([N+](=O)[O-])c2)cn1 (configuration not stated)
  growth: 105%

## COc1cc(C2CC(c3cccc(Nc4ccncc4)c3)=NN2c2ccc(Cl)cc2)cc(OC)c1OC (configuration not stated)
  growth: 10.3%

## N/C(=N\C(N)=N\c1nc2ccccc2s1)c1ccc(Cl)cc1
  growth: 94.6%

## COc1ccc(C(C(=O)O)c2ccc(OC)cc2)cc1
  growth: 113%

## Fc1cc(F)cc(NNC(=S)c2ccccc2)c1
  growth: 43.5%

## C=C(C)[C@@H]1CC[C@]2(C(=O)N[C@H](CO)Cc3ccccc3)CC[C@]3(C)[C@H](CC[C@@H]4[C@@]5(C)CCCNC(C)(C)[C@@H]5CC[C@]43C)[C@@H]12
  growth: -90.5% (active)

## C#Cc1ccc(-n2c(/C=C/c3cc(OC)c(OC)c(OC)c3)nc3ncccc3c2=O)cc1
  growth: 3.92% (active)

## O=C(O)c1cccc([N+](=O)[O-])c1O
  growth: 102%

## O=C(O)CCCCCNC(=O)OCc1ccccc1
  growth: 116%

## N=C(N)c1ccc(-c2ccc(-c3ccc(F)cc3)s2)s1
  growth: -77% (active)

## CC1CC(O)CC(C)(C)C1.CC1CC(O)CC(C)(C)C1.CC1CC(O)CC(C)(C)C1.CC1CC(O)CC(C)(C)C1.[Ti] (configuration not stated)
  growth: 115%

## COc1cc2nccc(Oc3ccc(NC(=O)C4(C(=O)Nc5ccc(F)cc5)CC4)cc3)c2cc1Oc1ccc(N)cn1
  growth: 31.7%

## O=C(CC(=O)C(F)(F)C(F)(F)C(F)(F)F)c1cc2ccccc2o1
  growth: 112%

## CC(=O)OCCC/C(=C/c1cc2ccccc2c2ccccc12)[N+](=O)[O-]
  growth: -69% (active)

## O=C(O)c1cccc2c1C(=O)N(c1ccc3c(c1)Cc1ccccc1-3)C2=O
  growth: 107%

## COc1cc(OC)c2c(c1)c1nc3cc(C)c(C)cc3nc1n2CCN(C)C
  growth: 117%

## COc1cc(-c2nc3sccn3c2-c2ccnc(NCCNS(=O)(=O)c3ccc(Cl)cc3)n2)ccc1F
  growth: 29.7%

## COc1ccc(/C=C/C(=O)c2cc(S(N)(=O)=O)c(OC)cc2OC)cc1
  growth: -6.04% (active)

## O=C(Cn1cc(CO)nn1)Nc1nc2ccccc2s1
  growth: 101%

## Cc1cc(N2CCCCC2)nc(NCc2cc(Nc3ccnc4cc(Cl)ccc34)ccc2F)n1
  growth: -60.3% (active)

## CCCCCSB(SCCCCC)c1ccccc1
  growth: 102%

## O=C(C[n+]1cccc(Br)c1)c1ccc2c(c1)CCCC2
  growth: 94%

## COc1cnc2c(c1)C(=O)c1c-2n(CCCNC2=NCCS2)c(=O)c2cc(Cl)ccc12
  growth: -4.65% (active)

## O=[N+]([O-])c1cccc(N=C(Nc2cccc([N+](=O)[O-])c2)c2ccccc2)c1
  growth: 43.2%

## COc1ccc(S(=O)(=O)N(C)c2oc(-c3ccc(Cl)cc3)nc2C#N)cc1
  growth: 32.1%

## CC[N+](CC)(CCCC(C)[N+]1(Cc2ccccc2)C(C)=CC=C1C)Cc1ccccc1 (configuration not stated)
  growth: -12.8% (active)

## COc1cc2nc(-c3ccc(Cl)cc3)cc(OCCCN3CCCCC3)c2cc1OC
  growth: 47.7%

## Nc1nc(Cl)c2[nH]cnc2n1
  growth: 94.7%

## Oc1ccc(CCl)c2cccnc12
  growth: 86.2%

## CC1(C)C2CC1C1(/C=N/NC(N)=S)C(C2)C(C#N)(C#N)C1(C#N)C#N (configuration not stated)
  growth: 76.6%

## CC(C)CCSC1=CC(=O)c2ccccc2C1=O
  growth: -84.1% (active)

## COc1ccc2c(c1)/C(=C\c1c[nH]c3ccc(OC)cc13)C(=O)N2
  growth: -22.5% (active)

## O=c1[nH]c(=O)n(C2CC(O)C(CO)O2)cc1C(F)(F)F (configuration not stated)
  growth: 62.7%

## Oc1c(-c2cc(C(F)(F)F)[nH]n2)cc(Cl)c(OCc2ccc(Cl)cc2)c1-c1ccc(Cl)c(C(F)(F)F)c1
  growth: -21.4% (active)
